# Source: the supplement of paper PMC6992640
# Structures can show the parent of a compound that is named as a salt.
# System: WHIM30 (cells of a triple-negative basal-like breast cancer xenograft)
# Experiment: cell viability of combination (% of vehicle); higher = less cytotoxic
# Settings: 1 µM; 72 h; partner dose: 10 nM
# Experimental: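 PDX cells were treated for 72 h with each drug at 1 µM plus carfilzomib (10 nM; 100 nM for WHIM2). Luciferase viability is expressed as percent of vehicle.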
row,Structure (SMILES),cell viability of combination
1,Cc1c(Cl)cccc1Nc1ccccc1C(=O)O [Tolfenamic Acid] + CC(C)C[C@H](NC(=O)[C@H](CCc1ccccc1)NC(=O)CN1CCOCC1)C(=O)N[C@@H](Cc1ccccc1)C(=O)N[C@@H](CC(C)C)C(=O)[C@@]1(C)CO1 [Carfilzomib],20.7
2,CC(CCC(=O)O)C1CCC2C3CCC4CC(O)CCC4(C)C3CCC12C (stereo not given) [Lithocholic Acid] + CC(C)C[C@H](NC(=O)[C@H](CCc1ccccc1)NC(=O)CN1CCOCC1)C(=O)N[C@@H](Cc1ccccc1)C(=O)N[C@@H](CC(C)C)C(=O)[C@@]1(C)CO1 [Carfilzomib],21.6
3,Oc1c(Cl)cc(Cl)c2cccnc12 [Chloroxine] + CC(C)C[C@H](NC(=O)[C@H](CCc1ccccc1)NC(=O)CN1CCOCC1)C(=O)N[C@@H](Cc1ccccc1)C(=O)N[C@@H](CC(C)C)C(=O)[C@@]1(C)CO1 [Carfilzomib],19
4,CC1(C)CCC(c2ccc(Cl)cc2)=C(CN2CCN(c3ccc(C(=O)NS(=O)(=O)c4ccc(NC(CCN5CCOCC5)CSc5ccccc5)c(S(=O)(=O)C(F)(F)F)c4)cc3)CC2)C1 (stereo not given) [ABT-263 (Navitoclax)] + CC(C)C[C@H](NC(=O)[C@H](CCc1ccccc1)NC(=O)CN1CCOCC1)C(=O)N[C@@H](Cc1ccccc1)C(=O)N[C@@H](CC(C)C)C(=O)[C@@]1(C)CO1 [Carfilzomib],13.3
5,CCc1c(Cl)c(O)c(Cl)c(O)c1C(=O)OC1C(C)OC(OCC2=CC=CCC(O)C(C)=CC(CC)C(OC3OC(C)(C)C(OC(=O)C(C)C)C(O)C3O)C(C)=CC(C)=CCC(C(C)O)OC2=O)C(OC)C1O (stereo not given) [Fidaxomicin] + CC(C)C[C@H](NC(=O)[C@H](CCc1ccccc1)NC(=O)CN1CCOCC1)C(=O)N[C@@H](Cc1ccccc1)C(=O)N[C@@H](CC(C)C)C(=O)[C@@]1(C)CO1 [Carfilzomib],21.2
6,O=C(C=Cn1cnc(-c2cc(C(F)(F)F)cc(C(F)(F)F)c2)n1)NNc1cnccn1 + CC(C)C[C@H](NC(=O)[C@H](CCc1ccccc1)NC(=O)CN1CCOCC1)C(=O)N[C@@H](Cc1ccccc1)C(=O)N[C@@H](CC(C)C)C(=O)[C@@]1(C)CO1 [Carfilzomib],5.58
7,Cc1cc(Nc2ncc(Cl)c(Nc3ccccc3S(=O)(=O)C(C)C)n2)c(OC(C)C)cc1C1CCNCC1 + CC(C)C[C@H](NC(=O)[C@H](CCc1ccccc1)NC(=O)CN1CCOCC1)C(=O)N[C@@H](Cc1ccccc1)C(=O)N[C@@H](CC(C)C)C(=O)[C@@]1(C)CO1 [Carfilzomib],7.66
8,COc1cc2nccc(Oc3ccc(NC(=O)NC4CC4)c(Cl)c3)c2cc1C(N)=O [Lenvatinib (E7080)] + CC(C)C[C@H](NC(=O)[C@H](CCc1ccccc1)NC(=O)CN1CCOCC1)C(=O)N[C@@H](Cc1ccccc1)C(=O)N[C@@H](CC(C)C)C(=O)[C@@]1(C)CO1 [Carfilzomib],21.9
9,CC(C)C(=O)OCC(=O)[C@@]12O[C@H](C3CCCCC3)O[C@@H]1C[C@H]1[C@@H]3CCC4=CC(=O)C=C[C@]4(C)[C@H]3[C@@H](O)C[C@@]12C [Ciclesonide] + CC(C)C[C@H](NC(=O)[C@H](CCc1ccccc1)NC(=O)CN1CCOCC1)C(=O)N[C@@H](Cc1ccccc1)C(=O)N[C@@H](CC(C)C)C(=O)[C@@]1(C)CO1 [Carfilzomib],31.2
10,O=C(O)c1cc(O)c(O)c(O)c1 [Gallic acid] + CC(C)C[C@H](NC(=O)[C@H](CCc1ccccc1)NC(=O)CN1CCOCC1)C(=O)N[C@@H](Cc1ccccc1)C(=O)N[C@@H](CC(C)C)C(=O)[C@@]1(C)CO1 [Carfilzomib],16.3
11,O=C(c1ccc(F)c(F)c1Nc1ccc(I)cc1F)N1CC(O)(C2CCCCN2)C1 (stereo not given) [Cobimetinib] + CC(C)C[C@H](NC(=O)[C@H](CCc1ccccc1)NC(=O)CN1CCOCC1)C(=O)N[C@@H](Cc1ccccc1)C(=O)N[C@@H](CC(C)C)C(=O)[C@@]1(C)CO1 [Carfilzomib],24.7
12,CCCCCCCCOc1ccccc1C(=O)Nc1ccc(C(=O)OCC[N+](C)(CC)CC)cc1.[Br-] [Otilonium Bromide] + CC(C)C[C@H](NC(=O)[C@H](CCc1ccccc1)NC(=O)CN1CCOCC1)C(=O)N[C@@H](Cc1ccccc1)C(=O)N[C@@H](CC(C)C)C(=O)[C@@]1(C)CO1 [Carfilzomib],17.7
13,COc1cccc2c1C(=O)c1c(O)c3c(c(O)c1C2=O)C[C@@](O)(C(C)=O)C[C@@H]3O[C@H]1C[C@H](N)[C@H](O)[C@H](C)O1.Cl [Daunorubicin HCl] + CC(C)C[C@H](NC(=O)[C@H](CCc1ccccc1)NC(=O)CN1CCOCC1)C(=O)N[C@@H](Cc1ccccc1)C(=O)N[C@@H](CC(C)C)C(=O)[C@@]1(C)CO1 [Carfilzomib],4.41
14,CC(C)(C)NC(=O)C1CC2CCCCC2CN1CC(O)C(Cc1ccccc1)NC(=O)C(CC(N)=O)NC(=O)c1ccc2ccccc2n1.CS(=O)(=O)O (stereo not given) [Saquinavir mesylate] + CC(C)C[C@H](NC(=O)[C@H](CCc1ccccc1)NC(=O)CN1CCOCC1)C(=O)N[C@@H](Cc1ccccc1)C(=O)N[C@@H](CC(C)C)C(=O)[C@@]1(C)CO1 [Carfilzomib],22.9
15,CC(C)(C)c1ccc(C(=O)CCCN2CCC(OC(c3ccccc3)c3ccccc3)CC2)cc1 [Ebastine] + CC(C)C[C@H](NC(=O)[C@H](CCc1ccccc1)NC(=O)CN1CCOCC1)C(=O)N[C@@H](Cc1ccccc1)C(=O)N[C@@H](CC(C)C)C(=O)[C@@]1(C)CO1 [Carfilzomib],15.8
16,CC[C@H](C)[C@H]1O[C@]2(CC[C@@H]1C)C[C@@H]1C[C@@H](C/C=C(\C)[C@@H](O[C@H]3C[C@H](OC)[C@@H](O[C@H]4C[C@H](OC)[C@@H](O)[C@H](C)O4)[C@H](C)O3)[C@@H](C)/C=C/C=C3\CO[C@@H]4[C@H](O)C(C)=C[C@@H](C(=O)O1)[C@]34O)O2 [Ivermectin] + CC(C)C[C@H](NC(=O)[C@H](CCc1ccccc1)NC(=O)CN1CCOCC1)C(=O)N[C@@H](Cc1ccccc1)C(=O)N[C@@H](CC(C)C)C(=O)[C@@]1(C)CO1 [Carfilzomib],20.6
17,CCOc1cc2ncc(C#N)c(Nc3ccc(F)c(Cl)c3)c2cc1NC(=O)C=CCN(C)C [Pelitinib (EKB-569)] + CC(C)C[C@H](NC(=O)[C@H](CCc1ccccc1)NC(=O)CN1CCOCC1)C(=O)N[C@@H](Cc1ccccc1)C(=O)N[C@@H](CC(C)C)C(=O)[C@@]1(C)CO1 [Carfilzomib],5.92
18,COc1nc2ccc(Br)cc2cc1[C@@H](c1ccccc1)[C@@](O)(CCN(C)C)c1cccc2ccccc12 [Bedaquiline fumarate] + CC(C)C[C@H](NC(=O)[C@H](CCc1ccccc1)NC(=O)CN1CCOCC1)C(=O)N[C@@H](Cc1ccccc1)C(=O)N[C@@H](CC(C)C)C(=O)[C@@]1(C)CO1 [Carfilzomib],22.5
19,Cl.Nc1ccn(C2OC(CO)C(O)C2O)c(=O)n1 (stereo not given) [Cytarabine hydrochloride] + CC(C)C[C@H](NC(=O)[C@H](CCc1ccccc1)NC(=O)CN1CCOCC1)C(=O)N[C@@H](Cc1ccccc1)C(=O)N[C@@H](CC(C)C)C(=O)[C@@]1(C)CO1 [Carfilzomib],18.8
20,C1=C\COCc2cc(ccc2OCCN2CCCC2)Nc2nccc(n2)-c2cccc(c2)COC/1 [Pacritinib] + CC(C)C[C@H](NC(=O)[C@H](CCc1ccccc1)NC(=O)CN1CCOCC1)C(=O)N[C@@H](Cc1ccccc1)C(=O)N[C@@H](CC(C)C)C(=O)[C@@]1(C)CO1 [Carfilzomib],11.5
